Consider 18 molecules from ChEMBL document CHEMBL2218924, “A broad activity screen in support of a chemogenomic map for kinase signalling research and drug discovery” (Biochem J, 2013).

Assay [1] concerns the target Ribosomal protein S6 kinase alpha-1 (Homo sapiens) (UniProt Q15418). The note with it: at 1 µM.
For assay [2] the target is unchanged. The note with it: at 10 µM.
In assay [3] the target is Ribosomal protein S6 kinase alpha-3 (Homo sapiens) (UniProt P51812). The note with it: at 1 µM.
For assay [4] the target is unchanged. The note with it: at 10 µM.
Assay [5] addresses Ribosomal protein S6 kinase alpha-2 (Homo sapiens) (UniProt Q15349). The note with it: at 1 µM.
The target is the same in assay [6]. Particulars: at 10 µM.
The target of assay [7] is Ribosomal protein S6 kinase alpha-6 (Homo sapiens) (UniProt Q9UK32). Particulars: at 1 µM.
Assay [8] shares this target. Particulars: at 10 µM.
In assay [9] the target is Mitogen-activated protein kinase 14 (Homo sapiens) (UniProt Q16539). Particulars: at 1 µM.
Assay [10] shares this target. Particulars: at 10 µM.

Chain of Ribosomal protein S6 kinase alpha-2 (Homo sapiens) (Q15349 whole entry): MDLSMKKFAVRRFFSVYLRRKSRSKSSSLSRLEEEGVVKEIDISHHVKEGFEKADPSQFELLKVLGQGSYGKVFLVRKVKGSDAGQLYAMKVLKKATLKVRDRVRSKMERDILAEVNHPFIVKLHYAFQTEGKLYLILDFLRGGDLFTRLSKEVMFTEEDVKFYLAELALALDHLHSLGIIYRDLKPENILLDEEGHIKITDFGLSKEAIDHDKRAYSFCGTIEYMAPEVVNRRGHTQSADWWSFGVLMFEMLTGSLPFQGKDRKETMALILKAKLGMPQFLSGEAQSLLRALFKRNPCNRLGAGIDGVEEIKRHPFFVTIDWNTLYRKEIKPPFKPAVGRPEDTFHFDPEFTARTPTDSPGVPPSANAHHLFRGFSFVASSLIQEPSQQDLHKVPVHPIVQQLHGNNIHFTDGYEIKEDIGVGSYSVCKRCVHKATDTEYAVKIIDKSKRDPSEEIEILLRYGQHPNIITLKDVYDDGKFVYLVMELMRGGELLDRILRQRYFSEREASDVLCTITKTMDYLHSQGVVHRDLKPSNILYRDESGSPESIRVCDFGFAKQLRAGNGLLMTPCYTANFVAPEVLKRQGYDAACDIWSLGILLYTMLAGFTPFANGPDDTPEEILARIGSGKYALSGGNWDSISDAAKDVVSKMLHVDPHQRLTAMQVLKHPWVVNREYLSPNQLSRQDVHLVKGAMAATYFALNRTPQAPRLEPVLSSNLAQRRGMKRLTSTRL
Chain of Ribosomal protein S6 kinase alpha-1 (Homo sapiens) (Q15418 whole entry): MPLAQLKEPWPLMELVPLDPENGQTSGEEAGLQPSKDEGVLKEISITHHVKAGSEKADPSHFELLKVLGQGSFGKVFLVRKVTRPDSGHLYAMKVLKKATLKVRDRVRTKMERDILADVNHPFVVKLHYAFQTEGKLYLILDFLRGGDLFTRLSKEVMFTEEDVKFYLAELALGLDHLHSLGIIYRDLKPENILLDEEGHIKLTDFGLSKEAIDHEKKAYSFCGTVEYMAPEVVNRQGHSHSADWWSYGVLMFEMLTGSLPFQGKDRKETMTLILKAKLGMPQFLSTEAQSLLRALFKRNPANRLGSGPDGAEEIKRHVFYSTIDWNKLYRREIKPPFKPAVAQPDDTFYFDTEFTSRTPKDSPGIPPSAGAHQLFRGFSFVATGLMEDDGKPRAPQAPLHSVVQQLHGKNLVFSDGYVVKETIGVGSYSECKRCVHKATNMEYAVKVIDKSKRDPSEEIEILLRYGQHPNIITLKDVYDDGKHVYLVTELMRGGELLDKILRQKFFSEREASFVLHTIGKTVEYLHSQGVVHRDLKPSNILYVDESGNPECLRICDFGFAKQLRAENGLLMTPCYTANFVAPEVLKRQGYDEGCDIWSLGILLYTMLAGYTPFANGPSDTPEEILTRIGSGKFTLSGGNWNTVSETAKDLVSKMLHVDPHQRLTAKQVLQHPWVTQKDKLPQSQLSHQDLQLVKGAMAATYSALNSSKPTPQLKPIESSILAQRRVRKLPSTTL
Chain of Ribosomal protein S6 kinase alpha-6 (Homo sapiens) (Q9UK32 whole entry): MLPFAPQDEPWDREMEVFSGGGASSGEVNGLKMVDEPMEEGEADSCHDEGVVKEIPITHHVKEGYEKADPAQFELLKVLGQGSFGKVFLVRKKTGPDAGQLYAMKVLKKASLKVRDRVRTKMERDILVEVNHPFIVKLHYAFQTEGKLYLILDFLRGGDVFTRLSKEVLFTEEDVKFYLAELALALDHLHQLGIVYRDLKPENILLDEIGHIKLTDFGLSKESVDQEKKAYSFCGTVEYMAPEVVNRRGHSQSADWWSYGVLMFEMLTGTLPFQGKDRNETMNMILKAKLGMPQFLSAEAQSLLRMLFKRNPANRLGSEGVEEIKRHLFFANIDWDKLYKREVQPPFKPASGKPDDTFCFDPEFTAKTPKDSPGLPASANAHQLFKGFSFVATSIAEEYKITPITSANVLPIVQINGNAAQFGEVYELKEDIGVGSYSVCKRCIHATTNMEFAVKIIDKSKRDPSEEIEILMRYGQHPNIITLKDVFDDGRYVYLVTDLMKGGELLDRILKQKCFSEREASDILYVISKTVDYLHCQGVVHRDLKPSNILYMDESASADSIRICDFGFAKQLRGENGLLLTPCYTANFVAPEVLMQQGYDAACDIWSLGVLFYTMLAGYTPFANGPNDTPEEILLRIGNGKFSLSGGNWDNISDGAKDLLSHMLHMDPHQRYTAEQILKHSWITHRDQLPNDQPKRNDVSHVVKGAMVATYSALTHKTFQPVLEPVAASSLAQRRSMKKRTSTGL
Chain of Ribosomal protein S6 kinase alpha-3 (Homo sapiens) (P51812 whole entry): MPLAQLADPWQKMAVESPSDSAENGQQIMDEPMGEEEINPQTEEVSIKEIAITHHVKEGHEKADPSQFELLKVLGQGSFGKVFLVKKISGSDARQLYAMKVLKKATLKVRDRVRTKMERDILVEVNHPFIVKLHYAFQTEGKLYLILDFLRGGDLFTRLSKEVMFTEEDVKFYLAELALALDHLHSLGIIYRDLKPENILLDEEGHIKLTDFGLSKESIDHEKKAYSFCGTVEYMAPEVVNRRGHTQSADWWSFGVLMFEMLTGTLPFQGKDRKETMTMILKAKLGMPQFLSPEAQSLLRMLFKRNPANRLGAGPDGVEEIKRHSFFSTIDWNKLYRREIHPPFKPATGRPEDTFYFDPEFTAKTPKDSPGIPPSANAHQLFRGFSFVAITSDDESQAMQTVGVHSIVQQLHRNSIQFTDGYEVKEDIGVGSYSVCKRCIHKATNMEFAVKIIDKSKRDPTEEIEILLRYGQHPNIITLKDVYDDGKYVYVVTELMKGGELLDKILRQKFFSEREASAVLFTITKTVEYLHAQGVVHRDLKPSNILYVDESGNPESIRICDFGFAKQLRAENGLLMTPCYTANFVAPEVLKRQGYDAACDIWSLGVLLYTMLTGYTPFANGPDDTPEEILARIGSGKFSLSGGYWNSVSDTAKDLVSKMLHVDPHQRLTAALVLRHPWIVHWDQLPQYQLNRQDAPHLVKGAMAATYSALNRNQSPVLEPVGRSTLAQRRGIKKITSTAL
Chain of Mitogen-activated protein kinase 14 (Homo sapiens) (Q16539 whole entry): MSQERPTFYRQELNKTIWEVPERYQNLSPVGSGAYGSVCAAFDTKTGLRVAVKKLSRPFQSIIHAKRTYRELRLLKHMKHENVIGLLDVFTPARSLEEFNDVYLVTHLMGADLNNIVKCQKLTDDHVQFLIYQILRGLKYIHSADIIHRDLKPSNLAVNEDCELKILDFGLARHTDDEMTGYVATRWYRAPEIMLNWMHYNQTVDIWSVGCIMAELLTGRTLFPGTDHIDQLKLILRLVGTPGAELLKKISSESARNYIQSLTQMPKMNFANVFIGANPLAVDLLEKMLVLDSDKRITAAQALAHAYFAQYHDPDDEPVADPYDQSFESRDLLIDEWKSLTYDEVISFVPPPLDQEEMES

As to `COc1cc2ncnc(N3CCN(C(=O)Nc4ccc(Oc5ccccc5)cc4)CC3)c2cc1OC`, the residual activity in assay [1] came to 93%; in assay [2], 118%; in [3], 56%; in assay [4] it was 65%; in [5], 90%; in assay [6], 71%. Further, the residual activity turned out to be 106% in assay [7], 111% in assay [8], 78% in assay [9] and 79% in assay [10].

Turning to `C[C@@H](N)[C@H]1CC[C@H](C(=O)Nc2ccncc2)CC1`, the residual activity in assay [2] was determined as 48%; in [5], 62%; in assay [6] it was 11%; in [7], 110%; in assay [8], 60%; in assay [9], 106%. Besides, the residual activity in assay [10] turned out to be 107%.

As for `c1ccc(-c2n[nH]cc2-c2ccnc3ccccc23)nc1`, the residual activity in assay [3] turned out to be 60%; in assay [4], 62%; in assay [5], 108%; in assay [6], 95%; in [9], 49%; in [10] it was 15%.

As to `O=C(Nc1cccc(Nc2nccc(Nc3cccc(C(F)(F)F)c3)n2)c1)C1CC1`, the residual activity amounted to 78% in [1]; 36% in assay [2]; 45% in assay [3]; 27% in [4]; 106% in [5]; 62% in assay [6]. Also, the residual activity in assay [7] came to 96%; in [8], 128%; in [9], 79%; in [10], 59%.

As for `COc1cc2ncnc(Nc3ccc(NC(=O)c4ccccc4)cc3)c2cc1OC`, the residual activity in assay [2] was determined as 75%; in [3], 67%; in [4] it was 40%; in assay [5], 109%; in assay [6], 69%; in assay [7], 104%. Also, in assay [8], the residual activity is 109%.

Turning to `CCN(CC)CCCCN1c2ccccc2Oc2ccc(Cl)cc21`, the residual activity in assay [1] amounted to 110%; in assay [2] it was 117%; in assay [3], 67%; in assay [4], 64%; in [5], 109%; in assay [6], 90%. Besides, the residual activity in assay [7] was found to be 118%; in assay [8], 104%; in assay [9], 93%; in [10], 84%.

`O=C1NC(=O)/C(=C/c2ccc3c(c2)OC(F)(F)O3)S1`: the residual activity in assay [1] amounted to 125%; in [2], 65%; in assay [3] it was 56%; in [4] it was 35%; in assay [5], 117%; in assay [6], 99%. For the same molecule, the residual activity in assay [7] came out at 125%; in assay [8] it was 103%; in assay [9], 99%; in assay [10], 109%.

As for `COc1ccc(OC)c2c(=S)c3ccccc3[nH]c12`, the residual activity in assay [1] was 116%; in [2] it was 106%; in assay [3], 99%; in assay [4], 107%; in [5] it was 90%; in assay [6], 88%. Further, the residual activity stood at 98% in assay [7], 98% in [8], 88% in assay [9] and 91% in [10].

As for `Cn1cc(/C=C2\C(=O)Nc3ccc(S(N)(=O)=O)cc32)c2ccccc21`, the residual activity in [1] came out at 9%; in [2], 6%; in assay [3] it was 9%; in [4] it was 1%; in [5], 4%; in assay [6] it was 0%. The residual activity is 21% in assay [7], 10% in assay [8], 94% in assay [9] and 96% in assay [10].

For the molecule `COc1cc2ncc(-c3ccccc3)nc2cc1OC`, the residual activity in [3] was 54%; in assay [4], 25%; in assay [5], 100%; in [6], 68%; in [7], 92%; in assay [8], 94%. Also, the residual activity in assay [9] worked out at 92%; in [10] it was 88%.

On to `c1ccc(-c2n[nH]c3c2oc2ccccc23)cc1`, for which the residual activity in assay [1] was determined as 97%; in assay [2], 58%; in assay [3], 66%; in [4] it was 44%; in assay [5] it was 92%; in assay [6], 64%. Moreover, the figures for the residual activity in [9] and in assay [10] were 93% and 78%, respectively.

Consider `N#Cc1cnc2cnc(NCc3cccnc3)cc2c1Nc1ccc(F)c(Cl)c1`, for which the residual activity was 2% in assay [1]; 1% in assay [2]; 0% in assay [3]; -1% in assay [4]; 0% in [5]; 0% in [6]. Moreover, the residual activity amounted to 97% in [7], 93% in assay [8], 87% in assay [9] and 89% in assay [10].

For `Oc1n[nH]c2nnc(-c3c(-c4ccccc4)nn4ccccc34)cc12`, the residual activity came to 114% in assay [1]; 111% in [2]; 96% in [3]; 86% in [4]; 90% in assay [5]; 78% in assay [6]. In addition, the residual activity was found to be 91% in assay [7], 106% in [8], 93% in [9] and 85% in [10].

As to `CCOc1cc2ncnc(Nc3cccc(Br)c3)c2cc1OCC`, the residual activity came out at 100% in assay [1]; 72% in assay [2]; 102% in [3]; 40% in [4]; 90% in assay [5]; 48% in assay [6]. Moreover, the residual activity in assay [7] was 92%; in [8], 46%; in [9] it was 57%; in assay [10], 13%.

Take `Cc1ccc(NC2=CC(=O)c3sc(C)nc3C2=O)cc1`: the residual activity amounted to 104% in assay [1]; 78% in [2]; 117% in assay [3]; 123% in [4]; 101% in [5]; 102% in [6]. Also, the residual activity in [7] stood at 72%; in assay [8], 111%; in assay [9] it was 97%; in assay [10], 93%.

Turning to `O=c1cc(-c2cccc3c2Sc2ccccc2S3)oc(N2CCOCC2)c1`, the residual activity in assay [1] came to 87%; in assay [2], 94%; in [3], 106%; in [4], 93%; in [5] it was 98%; in [6], 99%. Further, the residual activity in assay [7] came out at 96%; in assay [8], 87%; in [9] it was 103%; in assay [10], 99%.

Turning to `CN(C)CCCn1cc(C2=C(c3c[nH]c4ccccc34)C(=O)NC2=O)c2ccccc21`, the residual activity was 15% in [1]; 2% in [2]; 4% in assay [7]; 3% in assay [8]; 109% in [9]; 106% in assay [10].

As to `Cn1nc2c3c(cccc31)C(=O)c1ccccc1-2`, the residual activity in assay [2] is 93%; in [3] it was 58%; in assay [4], 42%; in [5], 90%; in [6] it was 63%; in assay [7] it was 59%. Besides, the residual activity came to 67% in assay [8], 91% in assay [9] and 90% in assay [10].
